This is an account of results in PubChem BioAssay (Tox21).

The nature of assay [1]: qHTS assay for small molecules that induce genotoxicity in human embryonic kidney cells expressing luciferase-tagged ATAD5 (AID 651632). Also: nearly all actives have a fitted effect of over 15% in size. A digest of the protocol: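 Concentration-response screen for ATAD5 upregulation in HEK293T luciferase reporter cells; 16 hr treatment at 37C, then luminescence after 30 min with Amplite at room temperature.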
The nature of assay [2]: qHTS assay for small molecule agonists of the p53 signaling pathway - cell viability (AID 651633; calls by dose curve; also: nearly all actives have a fitted effect of over 30% in size; also: potency is read from the fitted curve at half-maximal effect). A digest of the protocol: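 p53RE-bla cells, seeded at 4,000 per well and rested 5 h at 37 C/5% CO2, received compounds in DMSO for 16 h at 37 C. CellTiter-Glo was then added, and luminescence was read after 30 min at room temperature to gauge cytotoxicity.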
On the technique in general: Quantitative high-throughput screening tests each substance at several concentrations.

Assay [3] is described as follows: qHTS assay for small molecule disruptors of the mitochondrial membrane potential - cell viability (AID 720634; calls by dose curve;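 also: human HepG2 liver cancer cells; series mostly up to about 83 µM; nearly all actives have a fitted effect of over 20% in size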). A digest of the protocol: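 In this qHTS format, HepG2 cells plated overnight were pinned with compound, incubated 1 hr, and assayed for ATP luminescence with CellTiter-Glo after m-MPI dye addition.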
A short description of assay [4]: qHTS assay to test for compound auto fluorescence at 535 nm (green) in HepG2 cells (AID 720675).
The nature of assay [5]: qHTS assay to test for compound auto fluorescence at 460 nm (blue) in HEK293 cells (AID 720678). An outline of the steps: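 HEK293 cells (2,000/well, medium with 10% dialyzed FBS) attached 4-5 hr, then exposed to compound overnight at 37C, 5% CO2. Blue fluorescence read at 405/460 nm, with triamterene as reference fluorophore.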
Assay [6] can be described thus: qHTS assay to test for compound auto fluorescence at 590 nm (red) in HEK293 cells (AID 720679). An outline of the steps: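 HEK293 cells (2,000/well, 10% dialyzed FBS) attached 4-5 hr, then dosed with compound or DMSO and incubated overnight at 37C, 5% CO2. Red fluorescence read at 540/590 nm, Rose Bengal sodium as reference fluorophore.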
Assay [7] in a line: qHTS assay to test for compound auto fluorescence at 460 nm (blue) in HEK293 cell free culture (AID 720681). A digest of the protocol:
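Test compounds were pinned into cell-free culture medium (DMEM with 10% FBS) and fluorescence was read directly at Ex/Em 405/460 nm. Signals were expressed as fluorescence equivalents of triamterene, with DMSO vehicle as control.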

Assay [8] is described as follows: qHTS assay to test for compound auto fluorescence at 535 nm (green) in HEK293 cell free culture (AID 720682). A digest of the protocol:
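Compounds were pin-transferred into cell-free DMEM with 10% FBS, and green fluorescence was read at excitation 485 nm and emission 535 nm. Intensities were expressed as fluorescein-equivalent values.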

Assay [9] can be described thus: qHTS assay to test for compound auto fluorescence at 590 nm (red) in HepG2 cell free culture (AID 720684). An outline of the steps: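 Readout: intrinsic compound fluorescence at 590 nm emission after 540 nm excitation, scaled to Rose Bengal sodium. Matrix was cell-free MEM with 10% FBS; DMSO vehicle wells served as control.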
Assay [10] in a line: qHTS assay to test for compound auto fluorescence at 460 nm (blue) in HepG2 cell free culture (AID 720685). An outline of the steps: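 Cell-free plates of MEM plus 10% FBS received 23 nL compound or DMSO vehicle; blue-channel (405/460 nm) intensity scored against triamterene as reference fluorophore.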
Assay [11] is described as follows: qHTS assay to test for compound auto fluorescence at 535 nm (green) in HepG2 cell free culture (AID 720686).
The nature of assay [12]: qHTS assay to test for compound auto fluorescence at 460 nm (blue) in HepG2 cells (AID 720687). A digest of the protocol: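 Cells (2,000/well in MEM with 10% FBS) attached overnight at 37 C, then were exposed to compound or DMSO for 1 hr at 37 C, 5% CO2. Fluorescence read at Ex/Em 405/460 nm, expressed as triamterene-equivalent signal.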
A short description of assay [13]: qHTS assay for identifying genotoxic compounds that show differential cytotoxicity against isogenic chicken DT40 cell lines with known DNA damage response pathways - wild type cell line (AID 743012). Also: nearly all actives have a fitted effect of over 60% in size. Also: potency is read from the fitted curve at half-maximal effect. An outline of the steps: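 Endpoint: CellTiter-Glo luminescence, 30 min RT. Cells: wild type DT40, 300/well. Exposure: compounds in DMSO, 40 h, 37 C/5% CO2, after ~0.5 h pre-incubation.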

Assay [14] in a line: qHTS assay for identifying genotoxic compounds that show differential cytotoxicity against isogenic chicken DT40 cell lines with known DNA damage response pathways - Rad54/Ku70 mutant cell line (AID 743015). Also: nearly all actives have a fitted effect of over 60% in size. Also: potency is read from the fitted curve at half-maximal effect.
Assay [15] can be described thus: qHTS assay to identify small molecule antagonists of the androgen receptor (AR) signaling pathway - cell viability counter screen (AID 743033; also: nearly all actives have a fitted effect of over 45% in size).
The nature of assay [16]: qHTS assay to identify small molecule antagonists of the androgen receptor (AR) signaling pathway using the MDA cell line - cell viability counter screen (AID 743041; also: nearly all actives have a fitted effect of over 45% in size). A digest of the protocol: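 qHTS viability read-out; MDA-kb2 AR-luc; R1881-stimulated; 16 h exposure at 37C, 0% CO2; CellTiter-Fluor, 30 min; fluorescence intensity.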
Assay [17] can be described thus: qHTS assay to identify small molecule antagonists of the estrogen receptor alpha (ER-alpha) signaling pathway - cell viability counter screen (AID 743074; calls by dose curve;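 also: HEK293 cells carrying ER-alpha-UAS-bla reporter stimulated with 17beta-estradiol; nearly all actives have a fitted effect of over 45% in size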).
The next assay deals with Aromatase (Homo sapiens) (UniProt P11511). Description: qHTS assay to identify aromatase inhibitors (AID 743083). Also: series mostly up to about 70 µM; nearly all actives have a fitted effect of over 55% in size.
Sequence of Aromatase (Homo sapiens) (P11511 whole entry, looked up): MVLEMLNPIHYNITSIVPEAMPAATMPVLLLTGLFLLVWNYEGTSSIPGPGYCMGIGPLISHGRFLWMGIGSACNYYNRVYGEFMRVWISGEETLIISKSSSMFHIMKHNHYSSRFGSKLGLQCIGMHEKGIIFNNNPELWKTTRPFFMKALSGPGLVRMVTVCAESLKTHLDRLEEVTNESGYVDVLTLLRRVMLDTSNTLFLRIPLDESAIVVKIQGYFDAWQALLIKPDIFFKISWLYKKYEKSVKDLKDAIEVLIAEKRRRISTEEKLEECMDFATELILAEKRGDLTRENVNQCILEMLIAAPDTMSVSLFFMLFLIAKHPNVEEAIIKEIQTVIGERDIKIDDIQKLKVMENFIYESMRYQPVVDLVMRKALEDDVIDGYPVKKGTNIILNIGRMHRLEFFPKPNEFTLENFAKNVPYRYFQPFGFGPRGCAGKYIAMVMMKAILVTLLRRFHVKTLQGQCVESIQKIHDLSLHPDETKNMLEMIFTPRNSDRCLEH
Assay [18] can be described thus: qHTS assay to identify aromatase inhibitors - cell viability counter screen (AID 743084).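 Also: cells stimulated with testosterone during compound exposure; nearly all actives have a fitted effect of over 55% in size.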
The target in assay [19] is Aryl hydrocarbon receptor (Homo sapiens) (UniProt P35869). Description: qHTS assay to identify small molecule that activate the aryl hydrocarbon receptor (AhR) signaling pathway (AID 743085).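 Also: HG2L7.5c1 human HepG2 liver cells with stably integrated DRE-driven firefly reporter; series mostly up to about 70 µM; nearly all actives have a fitted effect of over 15% in size.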 A digest of the protocol: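 Luminescence (ONE-Glo) from a dioxin-responsive-element luciferase reporter in HG2L7.5c1 HepG2 cells after 24 hr compound exposure at 37C; viability measured by CellTiter-Fluor fluorescence beforehand.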
Sequence of Aryl hydrocarbon receptor (Homo sapiens) (P35869 whole entry, looked up): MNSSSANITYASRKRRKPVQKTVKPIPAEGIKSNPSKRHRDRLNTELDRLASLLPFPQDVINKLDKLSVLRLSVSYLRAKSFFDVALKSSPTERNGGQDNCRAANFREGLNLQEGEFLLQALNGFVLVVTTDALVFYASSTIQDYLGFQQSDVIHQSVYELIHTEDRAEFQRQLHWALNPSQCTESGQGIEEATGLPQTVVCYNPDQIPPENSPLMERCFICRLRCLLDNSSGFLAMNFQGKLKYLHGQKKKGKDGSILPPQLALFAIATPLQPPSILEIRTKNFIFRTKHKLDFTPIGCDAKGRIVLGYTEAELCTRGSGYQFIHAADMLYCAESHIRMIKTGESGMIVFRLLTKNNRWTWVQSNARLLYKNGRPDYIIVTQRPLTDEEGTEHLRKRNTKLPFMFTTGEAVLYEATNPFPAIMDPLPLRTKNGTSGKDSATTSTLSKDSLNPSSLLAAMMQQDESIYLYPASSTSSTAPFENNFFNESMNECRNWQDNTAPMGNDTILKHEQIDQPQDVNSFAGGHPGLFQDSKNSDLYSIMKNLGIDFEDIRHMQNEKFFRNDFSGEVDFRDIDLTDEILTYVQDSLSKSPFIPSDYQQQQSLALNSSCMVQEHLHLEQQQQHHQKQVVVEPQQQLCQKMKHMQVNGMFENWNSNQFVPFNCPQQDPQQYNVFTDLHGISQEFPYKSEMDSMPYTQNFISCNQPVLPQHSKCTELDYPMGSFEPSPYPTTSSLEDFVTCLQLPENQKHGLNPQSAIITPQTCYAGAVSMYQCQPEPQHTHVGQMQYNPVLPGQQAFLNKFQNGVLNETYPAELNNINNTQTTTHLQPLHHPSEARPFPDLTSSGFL

Results filed as inconclusive are left out. Active and inactive are the calls of the source. Unless noted, calls follow the shape of the dose curve; as a rule, active = well fitted curve in the direction sought with a large enough effect in the repeat runs; inconclusive = weak or mixed curves; inactive = no such curve, though single readings can be large; an effect the other way counts as inactive or inconclusive.

With `CCCCCCCCCC(=O)O[C@H]1CC[C@H]2[C@@H]3CCC4=CC(=O)CC[C@]4(C)[C@H]3CC[C@]12C`, the Potency entry in assay [1], in [2], in assay [3], in assay [4], in [5] and in assay [7] was “inactive” throughout. The Potency result in [8], in [10], in [11], in assay [12], in [13] and in [14] was “inactive” in each case. Further, the Potency result (in assay [15]; in [16]; in assay [17]; in the assay with Aromatase (Homo sapiens); in assay [18]; in assay [19]) was “inactive” throughout. For the same compound, the outcome in assay [6] and in [9] was inactive.

For the compound `COc1ccc2c3c1O[C@H]1C(=O)CC[C@H]4[C@@H](C2)N(C)CC[C@]314`, the Potency result in assay [1], in assay [2], in assay [3], in [4], in [5] and in [7] was “inactive” each time. Moreover, the Potency entry in [10], in assay [11], in assay [12], in assay [13], in assay [14] and in assay [15] was “inactive” each time. For the same compound, the Potency entry (in assay [16]; with Aromatase (Homo sapiens); in assay [18]; in [19]) was “inactive” throughout. Also, the compound was called inactive in [6] and in assay [9].

For the compound `CCCC(=O)OC(C(Cl)(Cl)Cl)P(=O)(OC)OC` (configuration not stated), the Potency result in [1], in [2], in assay [3], in assay [4], in [5] and in assay [7] was “inactive” throughout. Further, the Potency result in [8], in assay [10], in assay [11], in assay [12], in assay [13] and in [14] was “inactive” in each case. For the same compound, the Potency entry (in assay [15]; in assay [16]; in [17]; with Aromatase (Homo sapiens); in [18]) was “inactive” each time. Also, the call in assay [6] and in assay [9] was inactive.

As for `CO[C@H]1[C@@H](O)C[C@H](O[C@H]2[C@@H](O)C[C@H](O[C@H]3[C@@H](O)C[C@H](O[C@H]4CC[C@@]5(C)[C@H](CC[C@@H]6[C@@H]5C[C@@H](O)[C@]5(C)[C@@H](C7=CC(=O)OC7)CC[C@]65O)C4)O[C@@H]3C)O[C@@H]2C)O[C@@H]1C`, the Potency result in assay [1], in [3], in assay [4], in assay [5], in [7] and in [10] was “inactive” throughout. Further, the Potency entry (in [11]; in assay [12]; with Aromatase (Homo sapiens); in assay [18]; in [19]) was “inactive” throughout. In addition, the Potency in assay [2] is 84.1 nM (active); in assay [13] it was 531 nM (active); in [14], 668 nM (active). Further, the compound was classed as inactive in assay [6] and in [9].

As for `C[N+]1(C)CCCCC1COC(=O)C(O)(c1ccccc1)c1ccccc1` (configuration not stated), the Potency entry in assay [1], in assay [2], in [3], in assay [4], in [5] and in [7] was “inactive” in each case. Besides, the Potency result in [8], in assay [10], in [11], in [12], in [13] and in [14] was “inactive” each time. The Potency entry (in assay [15]; in assay [16]; in assay [17]; with Aromatase (Homo sapiens); in assay [18]; in assay [19]) was “inactive” in each case. Besides, the result in assay [6] and in assay [9] was inactive.

On to `[S]=[Sb](=[S])[S][Sb](=[S])=[S]`, for which the Potency result in [1], in [2], in assay [3], in [4], in assay [5] and in [7] was “inactive” throughout. Moreover, the Potency result in assay [8], in assay [10], in assay [11], in assay [12], in assay [14] and in assay [15] was “inactive” throughout. The Potency result (in assay [16]; in assay [17]; with Aromatase (Homo sapiens); in [18]; in assay [19]) was “inactive” throughout. Moreover, the compound was called inactive in assay [6] and in assay [9].
